Test results: PubChem BioAssay (NCI)
“And” between values parts separate entries of the source, which are not always exact repeats. Identical values can stand only once. This is part of a sample that, as a whole, favours compounds with a hit. Of some 79,000 tested, about 15% had one in any assay. Unmarked numbers belong to inactive results. The source made the active and inactive calls. No stated cut-off is given here; in the data, active means growth inhibition above about 70%; inactive means the rest.

Assay: NCI Yeast Anticancer Drug Screen. Data for the mlh1 rad18 strain (AID 175)
Settings: S. cerevisiae mlh1 rad18 strain growth inhibition, stronger effect = higher value
Method: Growth inhibition of yeast strains with defined genetic alterations is measured as a screen for potential anti-cancer activity. Selected strains with alterations in DNA damage repair or cell cycle control were exposed to compounds and growth inhibition was measured relative to vehicle treated controls. The strain used in this assay is mlh1 rad18

[1] = at 5.0 µM (retest, dose inferred, filed as 0.5)
[2] = at 50.0 µM (retest, dose inferred, filed as 5.0)

| SMILES | growth inhibition [1] | growth inhibition [2] | growth inhibition (at 50.0 µM) |
| --- | --- | --- | --- |
| CC[C@]1(O)CC(OC2CC(N(C)C)C(O)C(C)O2)c2c(cc3c(c2O)C(=O)c2c(O)cccc2C3=O)[C@@H]1C(=O)OC (some centres not stated) | 22% | 95% (active) | 91% (active) |
| OC(c1ccc(Cl)cc1)C(Cl)(Cl)Cl (configuration not stated) | 3% | 97% (active) | 97.5% (active) |
| CCCCCNC(=O)c1c(O)[nH]c(=S)[nH]c1=O | 42% | 47% | 90.1% (active) |
| CCOP(=S)(S)OCC.[Pd] | 83% (active) | 56% | 79.5% (active) |
| CCCCCCCCCCCCCCCCCC[N+](C)(C)C | 97% (active) | 96% (active) | 89.8% (active) |
| O=[N+]([O-])O.O=[N+]([O-])O.[NH-]C1CCCCC1[NH-].[Pt+2] (configuration not stated) | 16% | 75% (active) | 92.3% (active) |
| C[n+]1ccccc1-c1nc(-c2cccc[n+]2C)nc(-c2cccc[n+]2C)n1 | 37% | 82% (active) | 84.2% (active) |
| c1cnc2c(c1)ccc1cccnc12 | 52% and 17% | 97% (active) and 98% (active) | 98.8% (active) |
| CC(=O)OC1C(=O)OCC23CCC4(C)OC4C2OC2CC(OC(=O)/C=C/C=C/C(=O)OCCC1C)C3(C)C21CO1 (configuration not stated) | 100% (active) | 99% (active) | 92.3% (active) |
| CN(C)CCC(C(=O)C(Br)Br)(c1ccccc1)c1ccccc1 | 33% | 99% (active) | 99% (active) |
| CCN(CC)CC(=O)O[C@]1(CC)C(=O)OCc2c1cc1n(c2=O)Cc2cc3ccccc3nc2-1 | 91% (active) | 96% (active) | 85.6% (active) |
| C/C(CCl)=N/NC1=NC(c2ccccc2Cl)P(=O)(NCCCNP2(=O)SC(N/N=C(/C)CCl)=NC2c2ccccc2Cl)S1 (configuration not stated) | -5% | 18% | 95.9% (active) |
| CCc1cc2c(cc1O)C(C)(C)CCC2(C)C | 0% | 4% | 98% (active) |
| [Cl][Sn]([Cl])([c]1ccccc1)[c]1ccccc1.c1ccncc1.c1ccncc1 | 95% (active) | 96% (active) | 98.7% (active) |
